Results on five molecules are retold here after PubChem BioAssay.

Structures are written as SMILES. Calls of active or inactive are those of the source.

Experiment [1] in a line: small molecules captured by biotinylated probe aFSTL3 – biochemical, small-molecule microarray, fluorescence 635/667, stem cell growth factor project, primary screen (AID 1064).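 Further: measures binding of the biotinylated anti-FSTL3 antibody to printed compounds.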 As to conditions: higher = more signal.
Experiment [2] can be described thus: binders from COS7 lysate, DM2A8 probe, primary screen, torsin A project, cell lysate, small-molecule microarray, fluorescence 635/667 (AID 1065). As to conditions: higher = more signal, COS7 lysate expressing mutant human TOR1A.
Experiment [3] is described as follows: small molecules captured by biotinylated probe aFGF2 – biochemical, small-molecule microarray, fluorescence 635/667, stem cell growth factor project, primary screen (AID 1067).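 Further: measures binding of biotinylated aFGF2 protein to printed compounds on slides; z-score merges feature fluorescence and signal-to-noise across triplicate slides.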 As to conditions: higher = more signal.
A short description of experiment [4]: small molecules captured by biotinylated probe aFGF10 – biochemical, small-molecule microarray, fluorescence 635/667, stem cell growth factor project, primary screen (AID 1071).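 Further: score merges 667 nm spot intensity and signal to noise from triplicate slides.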 As to conditions: higher = more signal.
For experiment [5], the target named is Neurogenic locus notch homolog protein 2 (Homo sapiens) (UniProt Q04721). Put plainly: small molecules binding Notch2 protein – biochemical, small-molecule microarray, 635 nm fluorescence, stem cell growth factors, primary screen (AID 1073). As to conditions: higher = more signal.
In experiment [6] the target is Pro-neuregulin-1, membrane-bound isoform (Homo sapiens) (UniProt Q02297). Kind of experiment: small molecules binding neuregulin-1 protein – biochemical, small-molecule microarray, fluorescence 635/667, psychiatric disease protein project, primary screen (AID 1075).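 Further: score combines 667 nm spot fluorescence with signal to noise.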 As to conditions: NRG1 binding, 635 nm fluorescence, higher = more signal.
For experiment [7], the system named is Neuregulin-1 EGF-like domain. Put plainly: small molecules binding NRG1 EGF domain – biochemical, small-molecule microarray, 635 nm fluorescence, primary screen (AID 1081).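 Further: binding of the protein to compounds printed on small-molecule microarray slides.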 As to conditions: higher = more signal.
Experiment [8] can be described thus: FRG1 expression reporter modulators in myotubes – cell-based, C2C12 myotubes, firefly/Renilla luciferase, luminescence, FRG1 inhibition for FSHD, primary screen (AID 1084). As to conditions: FRG1 promoter luciferase, higher = more signal, called active from +8 up or from −8 down.
Experiment [9] can be described thus: small molecules captured by biotinylated probe aFST – biochemical, small-molecule microarray, fluorescence 635/667, stem cell growth factor project, primary screen (AID 1086).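 Further: score merges 667 nm fluorescence with signal-to-noise of each printed compound spot.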 As to conditions: higher = more signal.
A short description of experiment [10]: binders of probe aHhip on microarray, primary screen, stem cell growth factor project, biochemical, small-molecule microarray, fluorescence 635/667 (AID 1087).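 Further: score merges spot fluorescence at 667nm with spot signal to noise ratio.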 As to conditions: higher = more signal.
Experiment [11] relates to PRMT1 (protein arginine N-methyltransferase 1). Kind of experiment: small molecules binding arginine methyltransferase PRMT1 – biochemical, small-molecule microarray, 635 nm fluorescence, primary screen (AID 1088).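 Further: binding of Prmt1 protein to compounds spotted on small-molecule microarray slides.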 As to conditions: higher = more signal.
A short description of experiment [12]: growth effects on S. cerevisiae YJM789 – YJM789 clinical isolate, OD600, 24 h, basal, primary screen (AID 1089).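 Further: growth of clinical yeast isolate S. cerevisiae YJM 789 seeded 1000 cells per well; test concentration not given here.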 As to conditions: higher = more signal, called active from +8 up or from −8 down.
The nature of experiment [13]: S. pombe growth modifiers, basal conditions – strain 972, OD600, 24 h, no modulator, primary screen (AID 1090).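 Further: basal condition with compound alone and no growth modifier present; test concentration not given here.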 As to conditions: S. pombe 972 growth, higher = more signal, called active from +8 up or from −8 down.
Experiment [14] is described as follows: budding yeast growth modifiers under rapamycin – strain BY4716, OD600, 96 h, primary screen (AID 1091). Further: test concentration not given here. As to conditions: S. cerevisiae BY4716 + rapamycin, higher = more signal, called active from +8 up or from −8 down.
In experiment [15] the target is Torsin-1A-interacting protein 2 (Homo sapiens) (UniProt Q8NFQ8). Put plainly: small molecules binding lysate-expressed LULL1 – cell lysate, human LULL1 lysate, 635/667 nm fluorescence, primary screen (AID 1092).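 Further: probe is lysate of COS7 cells overexpressing human LULL1; score merges per-feature 667 nm fluorescence with signal-to-noise.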 As to conditions: small-molecule microarray, hLULL1 lysate binding, 635 nm fluorescence; higher = more signal.
Experiment [16] in a line: optical density change of DRC41 E. coli – strain DRC41, OD650, 24 h, E. coli filamentation project, primary screen (AID 1093).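 Further: MC1000 strain lacking acrAB efflux and sulA so SOS filamentation is blocked; test concentration not given here.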 As to conditions: E. coli DRC41 growth, higher = more signal, called active from +8 up or from −8 down.
A short description of experiment [17]: probe aLefty2 binding to arrayed compounds – biochemical, biotinylated probe, 635/667 nm fluorescence, primary screen (AID 1094).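 Further: score merges spot fluorescence near 667 nm with spot signal-to-noise ratio.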 As to conditions: small-molecule microarray, higher = more signal.
Experiment [18] deals with Noggin (protein binding on small-molecule microarray). Put plainly: small molecules binding Noggin protein – biochemical, 635/667 nm fluorescence, primary screen (AID 1095).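 Further: score merges 667 nm feature fluorescence with signal to noise over triplicate slides.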 As to conditions: 635 nm fluorescence, higher = more signal.
Experiment [19] deals with Neurogenic locus notch homolog protein 3 (Homo sapiens) (UniProt Q9UM47). Put plainly: small molecules binding NOTCH3 protein – biochemical, 635/667 nm fluorescence, primary screen (AID 1096). As to conditions: small-molecule microarray, 635 nm fluorescence, higher = more signal.
Experiment [20] in a line: probe aEGFR binding to arrayed compounds – biochemical, biotinylated probe, 635/667 nm fluorescence, primary screen (AID 1097).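 Further: probe is a biotinylated anti-EGFR antibody binding compounds printed on slides; score combines fluorescence near 667 nm and signal to noise of each spot.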 As to conditions: small-molecule microarray, higher = more signal.

Sequence of Torsin-1A-interacting protein 2 (Homo sapiens) (Q8NFQ8 whole entry, looked up): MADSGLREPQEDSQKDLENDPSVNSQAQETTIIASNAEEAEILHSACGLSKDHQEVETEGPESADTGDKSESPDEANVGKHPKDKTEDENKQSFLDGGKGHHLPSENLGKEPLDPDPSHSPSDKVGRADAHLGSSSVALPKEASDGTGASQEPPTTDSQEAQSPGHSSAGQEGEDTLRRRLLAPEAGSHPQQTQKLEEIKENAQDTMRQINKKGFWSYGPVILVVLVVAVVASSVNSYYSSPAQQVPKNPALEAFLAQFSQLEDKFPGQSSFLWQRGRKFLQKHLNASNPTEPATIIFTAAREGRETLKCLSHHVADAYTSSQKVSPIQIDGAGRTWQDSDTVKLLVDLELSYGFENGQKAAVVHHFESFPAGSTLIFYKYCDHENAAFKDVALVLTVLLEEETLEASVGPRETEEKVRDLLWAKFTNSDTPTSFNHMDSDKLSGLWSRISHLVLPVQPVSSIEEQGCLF
Sequence of Pro-neuregulin-1, membrane-bound isoform (Homo sapiens) (Q02297 whole entry, looked up, the tested form may be a part, canonical isoform): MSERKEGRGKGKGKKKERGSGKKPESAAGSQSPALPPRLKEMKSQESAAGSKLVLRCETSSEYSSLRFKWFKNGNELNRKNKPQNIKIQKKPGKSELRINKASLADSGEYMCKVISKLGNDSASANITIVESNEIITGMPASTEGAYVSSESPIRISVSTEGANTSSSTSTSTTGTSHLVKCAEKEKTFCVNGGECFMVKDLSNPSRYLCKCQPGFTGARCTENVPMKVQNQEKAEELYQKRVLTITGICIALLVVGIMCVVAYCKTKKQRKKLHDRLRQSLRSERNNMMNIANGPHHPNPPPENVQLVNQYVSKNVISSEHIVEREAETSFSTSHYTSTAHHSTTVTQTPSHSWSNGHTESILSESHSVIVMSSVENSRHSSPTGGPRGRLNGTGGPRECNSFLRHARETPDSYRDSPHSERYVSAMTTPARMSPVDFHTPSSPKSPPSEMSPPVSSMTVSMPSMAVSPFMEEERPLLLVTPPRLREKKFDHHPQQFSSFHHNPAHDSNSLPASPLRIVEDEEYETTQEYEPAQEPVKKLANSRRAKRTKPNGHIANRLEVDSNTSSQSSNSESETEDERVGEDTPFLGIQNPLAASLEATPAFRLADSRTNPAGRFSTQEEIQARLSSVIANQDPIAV
Sequence of Neurogenic locus notch homolog protein 3 (Homo sapiens) (Q9UM47 whole entry, looked up): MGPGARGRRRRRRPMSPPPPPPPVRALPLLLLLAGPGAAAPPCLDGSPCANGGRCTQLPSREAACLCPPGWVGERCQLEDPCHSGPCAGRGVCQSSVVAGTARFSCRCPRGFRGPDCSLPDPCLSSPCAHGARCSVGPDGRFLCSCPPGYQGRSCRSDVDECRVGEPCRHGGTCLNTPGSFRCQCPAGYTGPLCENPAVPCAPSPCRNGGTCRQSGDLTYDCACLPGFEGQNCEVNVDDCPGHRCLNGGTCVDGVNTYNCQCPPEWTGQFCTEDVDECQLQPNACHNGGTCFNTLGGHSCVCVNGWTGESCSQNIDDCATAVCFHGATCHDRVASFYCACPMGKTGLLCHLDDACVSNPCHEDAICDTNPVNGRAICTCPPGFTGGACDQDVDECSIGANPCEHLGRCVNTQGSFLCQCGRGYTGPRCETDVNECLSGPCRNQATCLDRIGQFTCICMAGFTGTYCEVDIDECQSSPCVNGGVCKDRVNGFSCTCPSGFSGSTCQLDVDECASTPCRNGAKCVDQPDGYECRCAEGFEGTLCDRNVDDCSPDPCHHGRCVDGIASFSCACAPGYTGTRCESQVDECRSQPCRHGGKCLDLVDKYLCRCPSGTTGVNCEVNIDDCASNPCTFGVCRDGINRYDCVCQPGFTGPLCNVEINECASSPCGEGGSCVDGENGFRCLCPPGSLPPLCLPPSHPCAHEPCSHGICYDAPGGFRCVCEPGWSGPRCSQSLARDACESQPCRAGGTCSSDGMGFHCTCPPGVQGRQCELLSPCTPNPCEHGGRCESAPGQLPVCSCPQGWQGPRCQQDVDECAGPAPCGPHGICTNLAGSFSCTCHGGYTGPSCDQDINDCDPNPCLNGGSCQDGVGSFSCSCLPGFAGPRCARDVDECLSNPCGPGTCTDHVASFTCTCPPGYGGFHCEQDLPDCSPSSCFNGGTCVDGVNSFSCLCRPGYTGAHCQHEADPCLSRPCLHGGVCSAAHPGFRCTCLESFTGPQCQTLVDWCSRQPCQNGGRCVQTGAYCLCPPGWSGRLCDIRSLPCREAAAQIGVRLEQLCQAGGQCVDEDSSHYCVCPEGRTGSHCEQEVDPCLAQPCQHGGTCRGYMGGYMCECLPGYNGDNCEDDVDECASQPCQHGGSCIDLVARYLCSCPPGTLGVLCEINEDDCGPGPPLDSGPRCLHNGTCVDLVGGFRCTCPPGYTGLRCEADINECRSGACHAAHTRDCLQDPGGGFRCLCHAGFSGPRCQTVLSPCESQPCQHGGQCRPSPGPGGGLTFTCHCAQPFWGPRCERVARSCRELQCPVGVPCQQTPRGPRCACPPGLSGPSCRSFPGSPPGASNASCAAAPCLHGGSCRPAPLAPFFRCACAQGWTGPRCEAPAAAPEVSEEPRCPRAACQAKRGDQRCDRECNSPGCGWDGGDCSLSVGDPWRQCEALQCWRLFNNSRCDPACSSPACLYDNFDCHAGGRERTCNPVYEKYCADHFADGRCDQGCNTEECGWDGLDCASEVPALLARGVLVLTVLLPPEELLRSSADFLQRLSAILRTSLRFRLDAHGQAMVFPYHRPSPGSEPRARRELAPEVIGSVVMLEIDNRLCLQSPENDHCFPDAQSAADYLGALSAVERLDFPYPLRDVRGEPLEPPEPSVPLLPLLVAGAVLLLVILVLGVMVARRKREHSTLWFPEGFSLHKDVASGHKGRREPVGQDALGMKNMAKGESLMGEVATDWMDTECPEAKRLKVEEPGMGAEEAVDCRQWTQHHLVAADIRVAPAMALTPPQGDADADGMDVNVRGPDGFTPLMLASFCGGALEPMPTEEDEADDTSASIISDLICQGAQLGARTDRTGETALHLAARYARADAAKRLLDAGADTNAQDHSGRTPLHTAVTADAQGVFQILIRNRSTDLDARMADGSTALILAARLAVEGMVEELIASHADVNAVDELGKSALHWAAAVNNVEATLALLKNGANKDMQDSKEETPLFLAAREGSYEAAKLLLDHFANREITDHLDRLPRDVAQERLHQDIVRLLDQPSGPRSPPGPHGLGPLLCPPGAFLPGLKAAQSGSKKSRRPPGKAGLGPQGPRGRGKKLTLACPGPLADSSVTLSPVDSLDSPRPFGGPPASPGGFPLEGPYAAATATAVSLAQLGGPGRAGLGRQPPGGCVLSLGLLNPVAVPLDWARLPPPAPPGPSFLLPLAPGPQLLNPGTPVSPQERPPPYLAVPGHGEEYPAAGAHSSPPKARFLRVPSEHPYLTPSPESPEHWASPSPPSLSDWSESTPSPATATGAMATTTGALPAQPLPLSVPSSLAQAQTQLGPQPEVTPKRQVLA

`CCOC(=O)C1=CCC(c2ccc([N+](=O)[O-])cc2)N(S(=O)(=O)c2ccc(C)cc2)C1` (stereo not given): the composite z-score in [1] is 0.557; in experiment [2], -0.0288; in experiment [3] it was -0.0878; in experiment [4], 0.294; in experiment [5] it was 0.716; in experiment [6], 0.459. For the same molecule, the composite z-score in experiment [7] is 0.81; in experiment [9] it was 0.406; in experiment [10], -0.174; in experiment [11], -0.394; in experiment [15], 1.28; in experiment [17] it was 0.0478. For the same molecule, the composite z-score was -0.281 in [18], 0.422 in [19] and 0.0296 in experiment [20]. The z-score in [8] was -2.47 (inactive); in experiment [12], 1.33 (inactive); in experiment [13], 2.26 (inactive); in [14] it was 4.61 (inactive); in experiment [16], 0.638 (inactive).
As for `CC(C)Cc1ccc(CN2CC[C@@H](NS(=O)(=O)c3ccccc3)C2)cc1`, the composite z-score was -0.402 in [1]; 1.96 in experiment [2]; -0.192 in experiment [3]; -0.188 in experiment [4]; -1.43 in [5]; -0.163 in [6]. Also, the composite z-score in [7] is -0.0314; in experiment [9], -0.459; in [10] it was -0.132; in experiment [11] it was 1.01; in experiment [15], 0.846; in experiment [17], -0.296. In addition, the composite z-score in [18] is 0.864; in experiment [19], 0.12; in experiment [20] it was -0.154. Also, the z-score in experiment [8] is -0.803 (inactive); in experiment [12] it was -14.6 (active); in [13], -20.9 (active); in [14] it was -3.57 (inactive); in experiment [16], -19.6 (active).
On to `CCOC(=O)C1=CCC(c2ccc(C#N)cc2)N(S(=O)(=O)c2ccc(C)cc2)C1` (stereo not given), for which the composite z-score turned out to be 0.657 in [1]; 0.359 in experiment [2]; 0.165 in experiment [3]; 0.446 in experiment [4]; 1.67 in [5]; 1.32 in experiment [6]. Moreover, the composite z-score in experiment [7] came out at 1.27; in [9], 1.27; in experiment [10], 0.11; in experiment [11], 1.11; in experiment [15] it was 2.64; in experiment [17], 0.276. In addition, the composite z-score in experiment [18] is -0.184; in [19], 1.09; in [20] it was -0.0297. Moreover, the z-score in experiment [8] was -3.85 (inactive); in [12], -0.0764 (inactive); in experiment [13], 0.0767 (inactive); in experiment [14], 2.91 (inactive); in experiment [16] it was 0.394 (inactive).
For `CN1C(=O)C2C=CC(C(O)c3ccccn3)N(Nc3ccccc3)C2C1=O` (stereo not given), the composite z-score in experiment [1] was -0.0437; in [2], 1.11; in experiment [3], -0.0985; in [4] it was 0.479; in experiment [5], 0.766; in [6], 0.838. Besides, the composite z-score was found to be 0.684 in [7]; 0.113 in experiment [9]; 0.176 in [10]; 0.949 in experiment [11]; 0.68 in [15]; 0.0524 in experiment [17]. Moreover, the values for the composite z-score in experiment [18], in experiment [19] and in [20] were 0.021, 0.186 and -0.0746, respectively. Also, the z-score in experiment [8] is 0.595 (inactive); in experiment [12] it was 0.826 (inactive); in [13] it was 0.632 (inactive); in [14] it was 1.23 (inactive); in experiment [16] it was -0.324 (inactive).
As to `CC(=O)C1=CCC(c2ccccc2)N(S(=O)(=O)c2ccc(C)cc2)C1` (stereo not given), the composite z-score in experiment [1] turned out to be 0.174; in [2], 0.453; in experiment [3], 0.0592; in experiment [4], 0.679; in [5], 0.691; in experiment [6], 0.628. For the same molecule, the composite z-score was 1.23 in [7]; 0.57 in experiment [9]; -0.0142 in experiment [10]; 1.53 in [11]; 2.6 in experiment [15]; -0.0118 in [17]. Moreover, the composite z-score in experiment [18] was 0.229; in experiment [19], 0.821; in experiment [20], -0.039. Further, the z-score in experiment [8] is -2.72 (inactive); in [12], -1.31 (inactive); in experiment [13], 0.888 (inactive); in experiment [14], 4.92 (inactive); in experiment [16], -1.03 (inactive).
